In PubChem BioAssay AID1159580 (chemical genetic matrix, 2015):
Among all 5,500 compounds or so, about 2,000 (36%) were called active. Another 18% or so got no clear call; they are omitted. Rule as the data show it: active = normalized growth mostly below about 0.91 (no sharp cut-off); inconclusive = no clear call, values can overlap the other calls; inactive = mostly above about 0.92. The list shows a part of the results.

Assay: chemical genetic growth profiling, strain panel (AID 1159580);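 also: tested at 20 µM; growth read once vehicle control cultures reached saturation at 30 °C; 1 = growth at the plate median or of vehicle wells; lower values mean less growth of the strain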
Details: growth OD

Measured: normalized growth

CCC(=O)OCC(=O)C1(OC(=O)CC)C(C)CC2C3CCC4=CC(=O)C=CC4(C)C3(Cl)C(O)CC21C (configuration not stated)
active: S. cerevisiae deletion strains, locus YOR270C, strain vph1, hits give low values 0.757
inactive: S. cerevisiae deletion strains, locus YJR043C, strain POL32, hits give low values 1.03 | S. cerevisiae deletion strains, locus YJR066W, strain TOR1, hits give low values 0.995 | S. cerevisiae deletion strains, locus YKL009W, strain mrt4, hits give low values 1 | S. cerevisiae deletion strains, locus YKL068W, hits give low values 0.989 | S. cerevisiae deletion strains, locus YKL085W, strain MDH1 (second series), hits give low values 0.997 | S. cerevisiae deletion strains, locus YKL085W, strain MDH1, hits give low values 0.997 | S. cerevisiae deletion strains, locus YKL160W, strain elf1, hits give low values 0.964 | S. cerevisiae deletion strains, locus YKR001C, strain vps1, hits give low values 0.992 | S. cerevisiae deletion strains, locus YKR026C, strain gcn3, hits give low values 0.983 | S. cerevisiae deletion strains, locus YKR091W, strain srl3, hits give low values 0.983 | S. cerevisiae deletion strains, locus YLL001W, strain dnm1, hits give low values 0.927 | S. cerevisiae deletion strains, locus YLL026W, hits give low values 0.989 | S. cerevisiae deletion strains, locus YLL041C, strain sdh2, hits give low values 0.977 | S. cerevisiae deletion strains, locus YLR027C, strain aat2, hits give low values 0.962 | S. cerevisiae deletion strains, locus YLR039C, strain RIC1, hits give low values 1.02 | S. cerevisiae deletion strains, locus YLR058C, strain SHM2, hits give low values 1.02 | S. cerevisiae deletion strains, locus YLR102C, strain apc9, hits give low values 0.994 | S. cerevisiae deletion strains, locus YLR113W, strain HOG1, hits give low values 1.07 | S. cerevisiae deletion strains, locus YLR221C, strain rsa3, hits give low values 1.01 | S. cerevisiae deletion strains, locus YLR258W, strain gsy2, hits give low values 0.993 | S. cerevisiae deletion strains, locus YLR262C, strain YPT6 (second series), hits give low values 0.915 | S. cerevisiae deletion strains, locus YLR262C, strain YPT6, hits give low values 1.07 | S. cerevisiae deletion strains, locus YLR268W, strain sec22, hits give low values 0.985 | S. cerevisiae deletion strains, locus YLR320W, strain mms22, hits give low values 0.983 | S. cerevisiae deletion strains, locus YLR330W, strain CHS5, hits give low values 1.02 | S. cerevisiae deletion strains, locus YLR342W, strain FKS1 (second series), hits give low values 1.05 | S. cerevisiae deletion strains, locus YLR342W, strain FKS1, hits give low values 0.977 | S. cerevisiae deletion strains, locus YLR357W, strain rsc2, hits give low values 1.03 | S. cerevisiae deletion strains, locus YLR370C, strain arc18, hits give low values 0.963 | S. cerevisiae deletion strains, locus YLR371W, strain rom2, hits give low values 0.992 | S. cerevisiae deletion strains, locus YLR384C, strain iki3, hits give low values 0.958 | S. cerevisiae deletion strains, locus YLR418C, strain cdc73, hits give low values 0.984 | S. cerevisiae deletion strains, locus YML016C, strain PPZ1, hits give low values 1.02 | S. cerevisiae deletion strains, locus YML032C, strain rad52, hits give low values 0.994 | S. cerevisiae deletion strains, locus YML120C, strain ndi1, hits give low values 0.958 | S. cerevisiae deletion strains, locus YML124C, strain tub3, hits give low values 0.985 | S. cerevisiae deletion strains, locus YMR058W, strain fet3, hits give low values 0.986 | S. cerevisiae deletion strains, locus YMR078C, strain ctf18, hits give low values 0.992 | S. cerevisiae deletion strains, locus YMR125W, strain sto1, hits give low values 0.988 | S. cerevisiae deletion strains, locus YMR129W, hits give low values 0.976 | S. cerevisiae deletion strains, locus YMR205C, strain PFK2, hits give low values 0.965 | S. cerevisiae deletion strains, locus YMR223W, strain ubp8, hits give low values 1 | S. cerevisiae deletion strains, locus YMR231W, strain pep5, hits give low values 0.971 | S. cerevisiae deletion strains, locus YMR307W, strain GAS1, hits give low values 1.09 | S. cerevisiae deletion strains, locus YNL067W, strain RPL9B, hits give low values 0.996 | S. cerevisiae deletion strains, locus YNL071W, strain lat1, hits give low values 0.989 | S. cerevisiae deletion strains, locus YNL183C, strain NPR1, hits give low values 0.983 | S. cerevisiae deletion strains, locus YNL209W, strain ssb2, hits give low values 0.997 | S. cerevisiae deletion strains, locus YNL233W, strain BNI4, hits give low values 1 | S. cerevisiae deletion strains, locus YNL248C, strain rpa49, hits give low values 0.973 | S. cerevisiae deletion strains, locus YNL250W, strain rad50, hits give low values 1 | S. cerevisiae deletion strains, locus YNL271C, strain bni1, hits give low values 0.988 | S. cerevisiae deletion strains, locus YNL298W, strain CLA4, hits give low values 0.991 | S. cerevisiae deletion strains, locus YNL307C, strain MCK1, hits give low values 0.981 | S. cerevisiae deletion strains, locus YNL322C, strain KRE1 (second series), hits give low values 0.971 | S. cerevisiae deletion strains, locus YNR049C, strain mso1, hits give low values 0.982 | S. cerevisiae deletion strains, locus YNR052C, strain pop2, hits give low values 0.994 | S. cerevisiae deletion strains, locus YOL012C, strain htz1 1.1 | S. cerevisiae deletion strains, locus YOL147C, strain pex11, hits give low values 0.986 | S. cerevisiae deletion strains, locus YOR001W, strain rrp6, hits give low values 0.952 | S. cerevisiae deletion strains, locus YOR061W, strain CKA2, hits give low values 1.02 | S. cerevisiae deletion strains, locus YOR069W, strain VPS5, hits give low values 1.01 | S. cerevisiae deletion strains, locus YOR070C, strain gyp1, hits give low values 0.996 | S. cerevisiae deletion strains, locus YOR080W, strain dia2, hits give low values 0.954 | S. cerevisiae deletion strains, locus YOR083W, strain WHI5, hits give low values 0.946 | S. cerevisiae deletion strains, locus YOR106W, strain vam3, hits give low values 0.931 | S. cerevisiae deletion strains, locus YOR136W, strain idh2, hits give low values 0.979 | S. cerevisiae deletion strains, locus YOR144C, strain elg1, hits give low values 0.991 | S. cerevisiae deletion strains, locus YOR184W, strain ser1, hits give low values 0.986 | S. cerevisiae deletion strains, locus YOR231W, strain MKK1, hits give low values 1.05 | S. cerevisiae deletion strains, locus YOR265W, strain rbl2, hits give low values 0.985 | S. cerevisiae deletion strains, locus YOR290C, strain snf2, hits give low values 1 | S. cerevisiae deletion strains, locus YOR316C, strain cot1, hits give low values 0.991 | S. cerevisiae deletion strains, locus YPL051W, strain arl3, hits give low values 0.986 | S. cerevisiae deletion strains, locus YPL055C, strain LGE1, hits give low values 1.01 | S. cerevisiae deletion strains, locus YPL078C, strain atp4, hits give low values 0.921 | S. cerevisiae deletion strains, locus YPL106C, strain sse1, hits give low values 1.06 | S. cerevisiae deletion strains, locus YPL240C, strain hsp82, hits give low values 0.976 | S. cerevisiae deletion strains, locus YPL241C, strain CIN2, hits give low values 1.02 | S. cerevisiae deletion strains, locus YPL256C, strain CLN2, hits give low values 1.05 | S. cerevisiae deletion strains, locus YPR119W, strain clb2, hits give low values 0.988 | S. cerevisiae deletion strains, locus YPR141C, strain kar3, hits give low values 0.988 | S. cerevisiae deletion strains, locus YPR163C, strain tif3, hits give low values 0.995 | S. cerevisiae deletion strains, locus YPR167C, strain met16, hits give low values 0.993 | S. cerevisiae deletion strains, strain wtn01, hits give low values 0.977 | S. cerevisiae strains, strain wild type, hits give low values 1.02
